Data: PubChem BioAssay AID1159580 (chemical genetic matrix, 2015)
Several values for one entry are separate records, joined by “and”; a condition that tells them apart may be missing. Equal entries are not always repeated. Among all 5,500 compounds or so, about 2,000 (36%) were called active. About 18% were inconclusive and are not listed. Rule as the data show it: active = normalized growth mostly below about 0.91 (no sharp cut-off); inconclusive = no clear call, values can overlap the other calls; inactive = mostly above about 0.92. The list shows a part of the results.

Experiment: chemical genetic growth profiling, strain panel (AID 1159580);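 also: tested at 20 µM; growth read once vehicle control cultures reached saturation at 30 °C; 1 = growth at the plate median or of vehicle wells; lower values mean less growth of the strain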
Settings: S. cerevisiae deletion strains, growth OD
[1] = locus YBR229C, strain ROT2, active compounds read low
[2] = locus YDL101C, strain DUN1, active compounds read low
[3] = locus YDR150W, strain NUM1, active compounds read low
[4] = locus YEL061C, strain CIN8, active compounds read low
[5] = locus YGR078C, strain PAC10, active compounds read low
[6] = locus YHR030C, strain SLT2, active compounds read low
[7] = locus YJR043C, strain POL32, active compounds read low
[8] = locus YLR039C, strain RIC1, active compounds read low
[9] = locus YLR262C, strain YPT6, active compounds read low
[10] = locus YMR307W, strain GAS1, active compounds read low
[11] = locus YHR079C, strain IRE1, active compounds read low
[12] = locus YJL095W, strain BCK1, active compounds read low
[13] = locus YJR066W, strain TOR1, active compounds read low
[14] = locus YLR113W, strain HOG1, active compounds read low
[15] = locus YNL183C, strain NPR1, active compounds read low
[16] = locus YOR061W, strain CKA2, active compounds read low
[17] = locus YOR231W, strain MKK1, active compounds read low
[18] = locus YPL256C, strain CLN2, active compounds read low

Measured: normalized growth

CN(C)/C=C1/C(=O)NN=C1CSc1ccccn1
inactive: locus YAL013W, strain DEP1, active compounds read low 1 | [1] 0.999 | locus YCL061C, strain MRC1, active compounds read low 1.03 | [2] 1.03 | [3] 1.04 | [4] 0.999 | [5] 1.02 | [6] 1.09 | locus YHR087W, strain rtc3, active compounds read low 0.948 | [7] 1.02 | locus YJR075W, strain HOC1, active compounds read low 1.01 | locus YKL190W, strain CNB1, active compounds read low 1.02 | [8] 1.11 | locus YLR058C, strain SHM2 (second series), active compounds read low 0.974 | locus YLR085C, strain ARP6, active compounds read low 1.05 | [9] 1.02 | locus YML094W, strain GIM5, active compounds read low 1.01 | locus YMR219W, strain ESC1, active compounds read low 0.982 | locus YMR263W, strain SAP30, active compounds read low 1.01 | [10] 1.07 | locus YNL153C, strain GIM3, active compounds read low 1.03 | locus YNL298W, strain CLA4 (second series), active compounds read low 1.04 | locus YNL322C, strain KRE1, active compounds read low 0.985 | locus YNR030W, strain Alg12, active compounds read low 1.01 | locus YPL055C, strain LGE1, active compounds read low 0.972 | locus YPL241C, strain CIN2, active compounds read low 1 | locus YPR135W, strain CTF4, active compounds read low 1.09

O=C(Nc1cc2c(s1)-c1cc(Cl)ccc1SC2)Oc1ccccc1
inactive: locus YAR019C, strain CDC15, active compounds read low 0.977 | locus YBL105C, strain PKC1, active compounds read low 1.01 | locus YBR135W, strain CKS1, active compounds read low 1.01 | locus YBR136W, strain MEC1, active compounds read low 0.995 | locus YBR160W, strain CDC28, active compounds read low 0.99 | locus YDL017W, strain CDC7, active compounds read low 1.01 | locus YDL028C, strain MPS1, active compounds read low 0.984 | [2] 0.989 | locus YDL108W, strain KIN28, active compounds read low 0.986 | locus YDL132W, strain cdc53, active compounds read low 1 | locus YDL214C, strain PRR2, active compounds read low 0.928 | locus YDR052C, strain DBF4, active compounds read low 0.997 | locus YDR054C, strain cdc34, active compounds read low 0.999 | locus YDR226W, strain ADK1, active compounds read low 1 | locus YDR477W, strain SNF1, active compounds read low 0.964 | locus YER123W, strain YCK3, active compounds read low 0.936 | locus YER133W, strain GLC7, active compounds read low 0.972 | locus YFL009W, strain cdc4, active compounds read low 0.997 | locus YFL029C, strain CAK1, active compounds read low 0.978 | locus YFR003C, strain YPI1, active compounds read low 0.998 | locus YFR019W, strain FAB1, active compounds read low 0.927 | locus YFR028C, strain CDC14, active compounds read low 1 | locus YGR040W, strain KSS1, active compounds read low 0.97 | locus YGR052W, strain FMP48, active compounds read low 1.01 | locus YGR092W, strain DBF2, active compounds read low 0.966 | [6] 0.911 | [11] 0.939 | locus YHR082C, strain KSP1, active compounds read low 0.962 | locus YHR205W, strain SCH9, active compounds read low 0.914 | locus YIL147C, strain SLN1, active compounds read low 0.994 | [12] 0.927 | locus YJL128C, strain PBS2, active compounds read low 1.02 | locus YJL157C, strain FAR1, active compounds read low 0.959 | locus YJR016C, strain ILV3, active compounds read low 0.999 | locus YJR066W, strain TOR1 (second series), active compounds read low 0.946 | [13] 0.951 | locus YKL048C, strain ELM1, active compounds read low 0.98 | locus YKL067W, strain YNK1, active compounds read low 0.946 | locus YKL101W, strain HSL1, active compounds read low 0.953 | locus YKL193C, strain SDS22, active compounds read low 1.01 | locus YKL203C, strain TOR2, active compounds read low 1.01 | locus YLR133W, strain CKI1, active compounds read low 0.938 | locus YLR403W, strain SFP1, active compounds read low 0.946 | locus YML070W, strain DAK1, active compounds read low 0.957 | locus YMR001C, strain CDC5, active compounds read low 1 | locus YMR205C, strain PFK2 (second series), active compounds read low 0.966 | locus YMR277W, strain FCP1, active compounds read low 0.999 | locus YNL006W, strain LST8, active compounds read low 0.99 | locus YNL020C, strain ARK1, active compounds read low 0.938 | locus YNL161W, strain CBK1, active compounds read low 0.993 | [15] 0.941 | locus YNL207W, strain RIO2, active compounds read low 0.997 | locus YNL222W, strain SSU72, active compounds read low 1.01 | locus YNL307C, strain MCK1 (second series), active compounds read low 0.949 | locus YOL078W, strain AVO1, active compounds read low 1 | locus YOL136C, strain PFK27, active compounds read low 0.914 | [16] 0.934 | locus YOR119C, strain RIO1, active compounds read low 0.988 | [17] 0.949 | locus YOR329C, strain SCD5, active compounds read low 1 | locus YPL031C, strain PHO85, active compounds read low 0.963 | locus YPL153C, strain RAD53, active compounds read low 0.968 | locus YPL204W, strain HRR25, active compounds read low 0.959 | locus YPL209C, strain IPL1, active compounds read low 1 | [18] 0.912 | locus YPR025C, strain CCL1, active compounds read low 1.01 | locus YPR106W, strain ISR1, active compounds read low 0.997 | locus YPR111W, strain DBF20, active compounds read low 1.01 | strain NNK1, active compounds read low 1 | strain TSCII, active compounds read low 1
active: [14] 0.849

COc1cccc(O)c1O
inactive: locus YBR021W, strain FUR4, active compounds read low 1.02 | [1] 1.04 | locus YCL029C, strain bik1, active compounds read low 1 | locus YDL035C, strain GPR1, active compounds read low 1.03 | locus YDL074C, strain BRE1, active compounds read low 1.01 | [2] 1.01 | locus YDL134C, strain PPH21, active compounds read low 1.08 | locus YDL185W, strain tfp1, active compounds read low 1.01 | locus YDL192W, strain arf1, active compounds read low 1 | locus YDR101C, strain arx1, active compounds read low 1.01 | [3] 1.04 | locus YDR162C, strain NBP2, active compounds read low 1.07 | locus YDR318W, strain mcm21, active compounds read low 1 | locus YDR388W, active compounds read low 1.01 | locus YDR502C, strain sam2, active compounds read low 1.01 | [4] 1.02 | locus YER110C, active compounds read low 0.996 | locus YER155C, strain BEM2, active compounds read low 1.04 | locus YER167W, strain BCK2, active compounds read low 1.05 | locus YGL078C, strain dbp3, active compounds read low 1.01 | locus YGL086W, strain mad1, active compounds read low 0.999 | locus YGL248W, strain PDE1, active compounds read low 1.03 | [5] 1.05 | locus YGR135W, strain pre9, active compounds read low 0.976 | locus YGR252W, strain gcn5, active compounds read low 0.936 | [6] 1.03 and 0.988 | locus YHR079C, strain IRE1 (second series), active compounds read low 1.02 | [11] 0.999 | locus YHR094C, strain hxt1, active compounds read low 1 | locus YHR129C, strain ARP1, active compounds read low 1.02 | locus YHR200W, strain rpn10, active compounds read low 1 | locus YIL066C, strain RNR3, active compounds read low 1.06 | locus YIL073C, strain SPO22, active compounds read low 1.03 | locus YIL125W, strain kgd1, active compounds read low 1 | locus YIR030C, strain dcg1, active compounds read low 1.04 | [12] 1.02 and 0.997 | locus YJL134W, strain LCB3, active compounds read low 1.03 | locus YJL168C, strain set2, active compounds read low 1 | locus YJL187C, strain SWE1 (second series), active compounds read low 0.976 | [7] 1.04 | [13] 0.925 | locus YKL009W, strain mrt4, active compounds read low 1.01 | locus YKL068W, active compounds read low 1.01 | locus YKL085W, strain MDH1 (second series), active compounds read low 1.02 | locus YKL085W, strain MDH1, active compounds read low 1.02 | locus YKR001C, strain vps1, active compounds read low 1.02 | [8] 1.17 | locus YLR058C, strain SHM2, active compounds read low 0.995 | locus YLR102C, strain apc9, active compounds read low 0.995 | [14] 0.989 | [9] 1.15 | locus YLR268W, strain sec22, active compounds read low 0.989 | locus YLR330W, strain CHS5, active compounds read low 1.03 | locus YLR342W, strain FKS1 (second series), active compounds read low 1.01 | locus YLR371W, strain rom2, active compounds read low 1 | locus YLR418C, strain cdc73, active compounds read low 1.01 | locus YML016C, strain PPZ1, active compounds read low 1.03 | locus YML032C, strain rad52, active compounds read low 1.01 | locus YML124C, strain tub3, active compounds read low 1.01 | locus YMR078C, strain ctf18, active compounds read low 0.99 | locus YMR223W, strain ubp8, active compounds read low 0.997 | [10] 1.09 | locus YNL067W, strain RPL9B, active compounds read low 1.05 | [15] 0.926 | locus YNL233W, strain BNI4, active compounds read low 1.05 | locus YNL250W, strain rad50, active compounds read low 0.996 | locus YNL271C, strain bni1, active compounds read low 0.994 | locus YNL298W, strain CLA4, active compounds read low 0.99 | locus YNL307C, strain MCK1, active compounds read low 1.01 | locus YNR052C, strain pop2, active compounds read low 1.01 | locus YOL006C, strain TOP1, active compounds read low 1.27 | locus YOL012C, strain htz1 0.899 | locus YOL147C, strain pex11, active compounds read low 1 | [16] 1.02 | locus YOR069W, strain VPS5, active compounds read low 1.02 | locus YOR136W, strain idh2, active compounds read low 0.994 | locus YOR144C, strain elg1, active compounds read low 1.01 | locus YOR184W, strain ser1, active compounds read low 1.02 | [17] 1.01 | locus YOR316C, strain cot1, active compounds read low 0.995 | [18] 0.994 | locus YPR119W, strain clb2, active compounds read low 1.02 | locus YPR141C, strain kar3, active compounds read low 1.01 | locus YPR163C, strain tif3, active compounds read low 0.978 | locus YPR167C, strain met16, active compounds read low 1.02 | strain wtn01, active compounds read low 0.997
